The values that follow come from PubChem BioAssay (Tox21).

Structures are written as SMILES. Inconclusive results are not listed. A number with no mark means an inactive call. Active and inactive are the calls of the source. Calls follow the shape of the dose curve; as a rule, active = well fitted curve in the direction sought with a large enough effect in the repeat runs; inconclusive = weak or mixed curves; inactive = no such curve, though single readings can be large; an effect the other way counts as inactive or inconclusive.
% is scaled to controls: 0 for no effect and ±100 for the full control effect.

System in one test: not listed separately
In words: qHTS assay to identify small molecule antagonists of the estrogen related receptor (ERR) signaling pathway from Tox21 library - cell viability counter screen (AID 1224834). Also: nearly all actives have a fitted effect of over 30% in size. Also: potency is read from the fitted curve at half-maximal effect. The conditions noted are these: ERR reporter cells viability, CellTiter-Fluor, 17.5 h; series mostly up to 92.4 µM; viability change, negative = cytotoxic: at the top concentration. A digest of the protocol:
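ERR reporter cells, 2,000 per well, rested 6 h, then exposed to compound in DMSO for 17.5 hours at 37 C. Viability read as fluorescence after 30 min with CellTiter-Fluor.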
Take `O=C(O)C1(C(=O)O)CCC1.[NH2-].[NH2-].[Pt+2]`: the “viability change, negative = cytotoxic” value was 1.57% [at 42.5 µM]. In the case of `CC/C=C\CCOC(=O)CC`, the “viability change, negative = cytotoxic” value was -0.285%.

For `C=C(C)C(=O)OCCO`, the “viability change, negative = cytotoxic” value was -4.75%. Consider `CCOc1ccc(O)cc1`, for which the “viability change, negative = cytotoxic” value was -10%. Consider `CCOc1ccc(N=Nc2ccc(/C=C/c3ccc(N=Nc4ccc(OCC)cc4)cc3S(=O)(=O)O)c(S(=O)(=O)O)c2)cc1`, for which the Potency was 24 µM (active).

With `CCCCCCCCCCCc1ccccc1`, the “viability change, negative = cytotoxic” value was -3.43%.

For the molecule `Nc1ccc(S(=O)(=O)Nc2ccccc2)cc1`, the “viability change, negative = cytotoxic” value was -7.2% [at 42.5 µM].

With `C=CC(=O)OCCOc1ccccc1`, the “viability change, negative = cytotoxic” value was -10.8%. Still for that read-out and setting: as for `C/C=C/C=C/CO`, the figure is 1.94%. Turning to `O=S(=O)(Oc1ccc(Cl)cc1)c1ccccc1`, the “viability change, negative = cytotoxic” value is -4.86%. Turning to `CCCCO`, the “viability change, negative = cytotoxic” value is -2.73%.

As for `CC(=O)[O][Al]`, the “viability change, negative = cytotoxic” value was 6.86%. With `CC(=O)c1ccc2c(c1)N(CCCN1CCC(CCO)CC1)c1ccccc1S2`, the Potency is 23.7 µM (active). Take `CN1CCN(C(c2ccccc2)c2ccccc2)CC1`: the “viability change, negative = cytotoxic” value was 2.37% [at 42.5 µM].

Take `OC(C#CCN1CCCC1)(c1ccccc1)c1ccccc1`: the “viability change, negative = cytotoxic” value was -1.16% [at 42.5 µM]. On the same count and under the same terms, as for `Cc1cccc(Nc2ccccc2)c1`, the figure is -5.6%. On the same count and under the same terms, as for `Cc1ccc(C(=O)Oc2ccc(C(O)CNC(C)(C)C)cc2OC(=O)c2ccc(C)cc2)cc1` (configuration not stated), the figure is -1.35% [at 42.5 µM]. With `CC(C)C[C@H]1C(=O)N2CCC[C@H]2[C@]2(O)O[C@](NC(=O)[C@@H]3C=C4c5cccc6[nH]c(Br)c(c56)C[C@H]4N(C)C3)(C(C)C)C(=O)N12`, the Potency is 18.4 µM (active). On to `Nc1cc(C(=O)O)c(O)c(S(=O)(=O)O)c1`, for which the “viability change, negative = cytotoxic” value is 0.92%. Still for that read-out and setting: as for `CC(=O)OC[C@H]1O[C@@H](n2ncc(=O)[nH]c2=O)[C@H](OC(C)=O)[C@@H]1OC(C)=O`, the figure is 6.22% [at 42.5 µM]; as for `Cc1[nH]c(C)c(Cl)c(=O)c1Cl`, 0.386% [at 19 µM]. `CN1C[C@H]2c3ccccc3Oc3ccc(Cl)cc3[C@@H]2C1`: the “viability change, negative = cytotoxic” value was 0.629% [at 42.5 µM]. Still for that read-out and setting: as for `O=C1OC(=O)C2C3C=CC(C3)C12` (configuration not stated), the figure is 8.39%; as for `CC(=O)NO`, 3.79% [at 42.5 µM]. In the case of `O=CC1CC=CCC1` (configuration not stated), the “viability change, negative = cytotoxic” value was -0.903%. The same measure, in the same setting: as for `CN(Cc1ccc(C(C)(C)C)cc1)Cc1cccc2ccccc12`, the figure is 7.34% [at 42.5 µM]; as for `CC(C)Cc1ccc(C(C)C(=O)OCc2ccccn2)cc1` (configuration not stated), -0.641% [at 42.5 µM]; as for `O=[N+]([O-])c1ccc2[nH]ncc2c1`, -1.28%. With `NCC(=O)CCC(=O)O`, the “viability change, negative = cytotoxic” value is 2.04% [at 42.5 µM].

Another test deals with Luciferin 4-monooxygenase (Photinus pyralis) (UniProt P08659). Description: qHTS assay to identify small molecule inhibitors of firefly luciferase (AID 1224835). Also: nearly all actives have a fitted effect of over 25% in size. To be noted: purified P. pyralis luciferase, luminescence inhibition; series mostly up to 115 µM; activity change, negative = inhibition: at the top concentration. A digest of the protocol: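 Biochemical qHTS: compounds run as interplate titrations against purified firefly enzyme, with D-luciferin and ATP each at its KM concentration. Light output recorded by CCD imaging.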
Luciferin 4-monooxygenase (Photinus pyralis), sequence (P08659 whole entry, looked up): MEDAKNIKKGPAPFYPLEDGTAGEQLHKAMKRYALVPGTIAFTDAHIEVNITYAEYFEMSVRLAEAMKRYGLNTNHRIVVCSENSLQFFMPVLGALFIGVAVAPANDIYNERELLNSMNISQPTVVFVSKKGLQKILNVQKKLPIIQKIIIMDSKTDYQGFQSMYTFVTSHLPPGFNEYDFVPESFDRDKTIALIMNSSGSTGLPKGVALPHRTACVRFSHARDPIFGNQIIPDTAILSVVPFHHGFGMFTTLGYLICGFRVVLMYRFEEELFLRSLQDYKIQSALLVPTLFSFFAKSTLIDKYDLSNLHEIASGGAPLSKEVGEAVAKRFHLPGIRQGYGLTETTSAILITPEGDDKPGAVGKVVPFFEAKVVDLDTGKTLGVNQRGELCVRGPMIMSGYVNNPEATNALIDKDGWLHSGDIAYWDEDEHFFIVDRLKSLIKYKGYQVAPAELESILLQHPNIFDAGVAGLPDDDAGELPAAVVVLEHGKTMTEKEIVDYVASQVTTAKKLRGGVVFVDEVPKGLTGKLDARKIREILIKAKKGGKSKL
As to `CN(C)C(=O)NC1(c2ccccc2)CCN(CC[C@@]2(c3ccc(F)c(F)c3)CN(C(=O)c3ccccc3)CCO2)CC1`, the “activity change, negative = inhibition” value was 6.31%. Same read-out and setting: as for `O=C(O)C1(C(=O)O)CCC1.[NH2-].[NH2-].[Pt+2]`, the figure is 1% [at 52.9 µM]; as for `CC/C=C\CCOC(=O)CC`, 3.65%.

`C=C(C)C(=O)OCCO`: the “activity change, negative = inhibition” value is 1.05%. Consider `CCOc1ccc(O)cc1`, for which the “activity change, negative = inhibition” value is 0.143%. Same read-out and setting: as for `Cn1c(=O)cc(Oc2ccc(F)cc2F)c2cnc(NCC(C)(C)O)nc21`, the figure is -2.57%; as for `CCOc1ccc(N=Nc2ccc(/C=C/c3ccc(N=Nc4ccc(OCC)cc4)cc3S(=O)(=O)O)c(S(=O)(=O)O)c2)cc1`, -14.4%. The same measure, in the same setting: as for `CCCCCCCCCCCc1ccccc1`, the figure is 3.69%; as for `Nc1ccc(S(=O)(=O)Nc2ccccc2)cc1`, 9.18% [at 52.9 µM]; as for `C/C=C/C=C/CO`, 0.819%. On the same count and under the same terms, as for `CC(=O)c1ccc2c(c1)N(CCCN1CCC(CCO)CC1)c1ccccc1S2`, the figure is 4.77% [at 52.9 µM]; as for `CN1CCN(C(c2ccccc2)c2ccccc2)CC1`, 1.05% [at 52.9 µM]; as for `OC(C#CCN1CCCC1)(c1ccccc1)c1ccccc1`, 3.81% [at 52.9 µM]. Regarding `CNCCCCOc1ccccc1Cc1ccccc1`, the “activity change, negative = inhibition” value was 0.206% [at 52.9 µM].

Turning to `Cc1ccc(C(=O)Oc2ccc(C(O)CNC(C)(C)C)cc2OC(=O)c2ccc(C)cc2)cc1` (configuration not stated), the “activity change, negative = inhibition” value was 2.18% [at 52.9 µM]. Same read-out and setting: with `CC(C)C[C@H]1C(=O)N2CCC[C@H]2[C@]2(O)O[C@](NC(=O)[C@@H]3C=C4c5cccc6[nH]c(Br)c(c56)C[C@H]4N(C)C3)(C(C)C)C(=O)N12` the figure was -1.53% [at 52.9 µM]. The same measure, in the same setting: as for `Nc1cc(C(=O)O)c(O)c(S(=O)(=O)O)c1`, the figure is -6.86%; as for `CC(=O)OC[C@H]1O[C@@H](n2ncc(=O)[nH]c2=O)[C@H](OC(C)=O)[C@@H]1OC(C)=O`, -0.45% [at 52.9 µM]. On the same count and under the same terms, as for `Cc1[nH]c(C)c(Cl)c(=O)c1Cl`, the figure is -1.3% [at 23.6 µM]; as for `CN1C[C@H]2c3ccccc3Oc3ccc(Cl)cc3[C@@H]2C1`, 5.33% [at 52.9 µM]; as for `CCCCC(CC)CN1C(=O)C2C3C=CC(C3)C2C1=O` (configuration not stated), 2.34%. On to `O=C1OC(=O)C2C3C=CC(C3)C12` (configuration not stated), for which the “activity change, negative = inhibition” value was 0.719%. The same measure, in the same setting: as for `CC(=O)NO`, the figure is 10.2% [at 52.9 µM]. Same read-out and setting: as for `O=CC1CC=CCC1` (configuration not stated), the figure is 0.222%; as for `CN(Cc1ccc(C(C)(C)C)cc1)Cc1cccc2ccccc12`, -0.465% [at 52.9 µM].

Regarding `CCCCC/C=C\C/C=C\CCCCCCCC(=O)NC(C)c1ccccc1` (configuration not stated), the “activity change, negative = inhibition” value was 0.928% [at 52.9 µM]. On the same count and under the same terms, with `O=[N+]([O-])c1ccc2[nH]ncc2c1` the figure was 1.48%; with `NCC(=O)CCC(=O)O`, 5.25% [at 52.9 µM].
